In PubChem BioAssay:
The other results are listed elsewhere or left out. A number with no mark means an inactive call. Active and inactive are the calls of the source.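 The calls were made as follows, unless noted: active = mean inhibition across replicates above about 50% (limit read from the data); inactive = the rest.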

molecular target: Sentrin-specific protease 8 (Homo sapiens) (UniProt Q96LD8); assay: human SENP8 peptidase blockers, hit retest – biochemical, luminescence, single concentration, confirmation (AID 488912); conditions: Recombinant SENP8, Z-RLRGG-aminoluciferin luminescence, 60 min; at 12.5 µM; active compounds read high
Sequence (Q96LD8 whole entry, looked up): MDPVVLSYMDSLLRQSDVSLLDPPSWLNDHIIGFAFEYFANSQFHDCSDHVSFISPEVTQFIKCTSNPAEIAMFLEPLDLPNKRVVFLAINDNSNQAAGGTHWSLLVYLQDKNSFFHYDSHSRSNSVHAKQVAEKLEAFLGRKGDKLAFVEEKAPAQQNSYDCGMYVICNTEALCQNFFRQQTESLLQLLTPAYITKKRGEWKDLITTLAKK

| Compound | inhibition |
| --- | --- |
| O=c1c2ccccc2ncn1/N=C/c1ccccc1 | 2.5% |
| CCc1ccc(NC(=O)C(=O)NNC(=O)c2cccs2)cc1 | 58.4% (active) |
| CCOC(=O)c1sc(NC(=O)c2ccncc2)nc1C | 0.5% |
| O=C1/C(=C/c2cccs2)CCc2ccccc21 | 98.3% (active) |
| CC(=O)Nc1ccc(/C=N/NC(=O)c2cccs2)cc1 | 31.2% |
| O=C(Nc1ccccc1)c1cc2ccccc2[nH]1 | -22.5% |
| O=C(Nc1ccccc1Cl)Nc1cccc2cccnc12 | 35.6% |
| CCCCOc1ccc(-c2nnc(-c3ccco3)o2)cc1 | 37.7% |
| c1csc(-c2nc(-c3ccncc3)no2)c1 | 19.7% |
| Oc1ccccc1-c1cc(-c2ccc(Cl)cc2)n[nH]1 | 93.9% (active) |
| O=c1c(-c2ccccc2)coc2cc(O)ccc12 | 61.7% (active) |
| Cc1cccc(OCC(=O)Nc2ccccc2F)c1 | 20.8% |
| Cc1ccc(/C=N/NC(=O)c2cc3ccccc3cc2O)o1 | 67% (active) |
| Cc1cc(NC(=O)Nc2ccccc2[N+](=O)[O-])no1 | 46% |
| Cc1ccccc1Nc1nc(-c2cccnc2)cs1 | 70.3% (active) |
| Brc1ccc(-c2nnc(-c3ccccc3)o2)o1 | 25.1% |
| O=C(NC(=O)c1ccccc1)Nc1ccccc1O | -10% |
| COc1ccc(NC(=O)Nc2cccc3cccnc23)cc1 | 86.4% (active) |
| Cc1cc(C(=O)Nc2nnc(C3CC3)s2)c(C)s1 | 63.4% (active) |
| COc1cc(NC(=O)COC(=O)c2ccc([N+](=O)[O-])s2)cc(OC)c1OC | 79.5% (active) |

| Compound | inhibition |
| --- | --- |
| COc1cccc(OCC(O)CNC(=O)c2oc3c(C)c(C)ccc3c2C)c1 (stereo not drawn) | 5.2% |
| c1ccc(-c2cc(-c3ccccc3)[nH]n2)cc1 | 69.7% (active) |
| COc1ccc(C(=O)Nc2ccc(C3(C#N)CCCC3)cc2)cc1OC | 93% (active) |
| N=c1c2c3c(sc2nc2n1CCCCC2)CCCC3 | 10.9% |
| CC(=O)N1C(=O)/C(=C2\SC(=S)N(NC(=O)c3ccc(O)cc3)C2=O)c2ccccc21 | 25.6% |
| Cc1nonc1C(=O)N/N=C/c1ccc(O)cc1 | 99.5% (active) |
| CNc1nc(Nc2ccc(C)c(Cl)c2)nc(N)c1[N+](=O)[O-] | 97.8% (active) |
| O=C(Nc1cccnc1Cl)c1cc(-c2ccccc2O)on1 | 8.6% |
| c1ccc(-c2noc(-c3cccs3)n2)nc1 | 90% (active) |
| Brc1ccccc1C1Nc2cccc3cccc(c23)N1 | -7.3% |
| COc1cccc(C(=O)Nc2ccc(NC(=O)c3ccco3)cn2)c1 | 53.1% (active) |
| C1=C(CCNc2ncnc3c2cnn3-c2ccccc2)CCCC1 | 2% |
| Cc1ccnc(NC(=O)c2ccoc2C)c1 | 85.8% (active) |
| O=C(Nc1nnc(C2CC2)s1)c1ccccn1 | 49.3% |
| O=C(Nc1nc2ccc([N+](=O)[O-])cc2s1)c1ccncc1 | 16% |
| O=c1c2c(nc3n1CCCCC3)sc1c(O)cccc12 | 53.6% (active) |
| CC1=CC(=C(C#N)c2nc3ccccc3s2)C=C(C)N1c1ccc(F)cc1F | 12.4% |
| O=C(NCc1ccccn1)c1c(O)c2c([nH]c1=O)CCCC2 | -0.6% |
| Nc1ccc(-c2nnc(-c3ccc(-c4ccccc4)cc3)o2)cc1 | 11.8% |

molecular target: Sentrin-specific protease 6 (Homo sapiens) (UniProt Q9GZR1); assay: inhibition of human SENP6 catalytic domain – biochemical, luminescence, single concentration, confirmation (AID 488915;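 active = mean inhibition above about 50% in the one-dose retest, limit read from the data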); conditions: recombinant SENP6, Z-RLRGG-aminoluciferin luminescence; at 12.5 µM; active compounds read high
Sequence (Q9GZR1 628-1112 limits assumed): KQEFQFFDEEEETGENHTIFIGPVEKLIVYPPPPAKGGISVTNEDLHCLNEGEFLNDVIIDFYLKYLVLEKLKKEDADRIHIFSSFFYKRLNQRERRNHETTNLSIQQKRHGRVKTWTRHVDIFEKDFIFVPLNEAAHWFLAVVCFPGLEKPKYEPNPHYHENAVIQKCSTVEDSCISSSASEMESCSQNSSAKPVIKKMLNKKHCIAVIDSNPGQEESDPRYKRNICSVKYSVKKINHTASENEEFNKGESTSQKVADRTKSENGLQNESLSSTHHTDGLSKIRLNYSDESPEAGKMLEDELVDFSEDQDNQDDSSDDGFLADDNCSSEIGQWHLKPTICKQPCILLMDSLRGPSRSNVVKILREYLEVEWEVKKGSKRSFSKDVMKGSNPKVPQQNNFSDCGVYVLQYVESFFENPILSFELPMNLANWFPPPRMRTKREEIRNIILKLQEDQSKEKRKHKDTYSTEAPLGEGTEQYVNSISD

| Compound | inhibition |
| --- | --- |
| O=c1c2ccccc2ncn1/N=C/c1ccccc1 | 80.2% (active) |
| CCc1ccc(NC(=O)C(=O)NNC(=O)c2cccs2)cc1 | 73.4% (active) |
| CCOC(=O)c1sc(NC(=O)c2ccncc2)nc1C | 74.8% (active) |
| O=C1/C(=C/c2cccs2)CCc2ccccc21 | 99.1% (active) |
| CC(=O)Nc1ccc(/C=N/NC(=O)c2cccs2)cc1 | 34% |
| O=C(Nc1ccccc1)c1cc2ccccc2[nH]1 | -15.9% |
| O=C(Nc1ccccc1Cl)Nc1cccc2cccnc12 | 37.2% |
| CCCCOc1ccc(-c2nnc(-c3ccco3)o2)cc1 | 44.6% |
| c1csc(-c2nc(-c3ccncc3)no2)c1 | 47.2% |
| Oc1ccccc1-c1cc(-c2ccc(Cl)cc2)n[nH]1 | 94.4% (active) |
| O=c1c(-c2ccccc2)coc2cc(O)ccc12 | 60.2% (active) |
| Cc1cccc(OCC(=O)Nc2ccccc2F)c1 | 30.1% |
| Cc1ccc(/C=N/NC(=O)c2cc3ccccc3cc2O)o1 | 65.9% (active) |
| Cc1cc(NC(=O)Nc2ccccc2[N+](=O)[O-])no1 | 40.1% |
| Cc1ccccc1Nc1nc(-c2cccnc2)cs1 | 66.9% (active) |
| Brc1ccc(-c2nnc(-c3ccccc3)o2)o1 | 50.8% (active) |
| O=C(NC(=O)c1ccccc1)Nc1ccccc1O | 6.3% |
| COc1ccc(NC(=O)Nc2cccc3cccnc23)cc1 | 85.6% (active) |
| Cc1cc(C(=O)Nc2nnc(C3CC3)s2)c(C)s1 | 80.8% (active) |
| COc1cc(NC(=O)COC(=O)c2ccc([N+](=O)[O-])s2)cc(OC)c1OC | 86.7% (active) |

| Compound | inhibition |
| --- | --- |
| COc1cccc(OCC(O)CNC(=O)c2oc3c(C)c(C)ccc3c2C)c1 (stereo not drawn) | -1.7% |
| c1ccc(-c2cc(-c3ccccc3)[nH]n2)cc1 | 64.5% (active) |
| COc1ccc(C(=O)Nc2ccc(C3(C#N)CCCC3)cc2)cc1OC | 93.6% (active) |
| N=c1c2c3c(sc2nc2n1CCCCC2)CCCC3 | 8.4% |
| CC(=O)N1C(=O)/C(=C2\SC(=S)N(NC(=O)c3ccc(O)cc3)C2=O)c2ccccc21 | 79.1% (active) |
| Cc1nonc1C(=O)N/N=C/c1ccc(O)cc1 | 101% (active) |
| CNc1nc(Nc2ccc(C)c(Cl)c2)nc(N)c1[N+](=O)[O-] | 98.7% (active) |
| O=C(Nc1cccnc1Cl)c1cc(-c2ccccc2O)on1 | 17.8% |
| c1ccc(-c2noc(-c3cccs3)n2)nc1 | 91.3% (active) |
| Brc1ccccc1C1Nc2cccc3cccc(c23)N1 | 3.3% |
| COc1cccc(C(=O)Nc2ccc(NC(=O)c3ccco3)cn2)c1 | 51% (active) |
| C1=C(CCNc2ncnc3c2cnn3-c2ccccc2)CCCC1 | 22% |
| Cc1ccnc(NC(=O)c2ccoc2C)c1 | 88.9% (active) |
| O=C(Nc1nnc(C2CC2)s1)c1ccccn1 | 49.2% |
| O=C(Nc1nc2ccc([N+](=O)[O-])cc2s1)c1ccncc1 | 17.5% |
| O=c1c2c(nc3n1CCCCC3)sc1c(O)cccc12 | 49.2% |
| CC1=CC(=C(C#N)c2nc3ccccc3s2)C=C(C)N1c1ccc(F)cc1F | 19% |
| O=C(NCc1ccccn1)c1c(O)c2c([nH]c1=O)CCCC2 | 0.3% |
| Nc1ccc(-c2nnc(-c3ccc(-c4ccccc4)cc3)o2)cc1 | 10.8% |
